The nature of assay [1]: Caspase-3/7 induction in CHO-K1 cells by small molecules, qHTS cell viability counter screen (AID 1346979). Further: nearly all actives have a fitted effect of over 35% in size. Further: potency means the concentration at half of the fitted maximal effect. The essentials:
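Multiplexed with Caspase-Glo 3/7 in CHO-K1 cells, this counter screen added CellTiter-Fluor after 16hr of compound exposure and recorded fluorescence 1hr later.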
For orientation: Quantitative high-throughput screening tests each substance at several concentrations.

A short description of assay [2]: Caspase-3/7 induction in CHO-K1 cells by small molecules, qHTS assay (AID 1346980). Further: nearly all actives have a fitted effect of over 15% in size. The method in brief: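 Wild-type CHO-K1 cells exposed to compounds for 17hr at 37 C, 5% CO2. Caspase-3/7 activity then measured by Caspase-Glo 3/7 luminescence after 30min at room temperature.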
Assay [3] concerns the target Nuclear receptor subfamily 1 group I member 2 (Homo sapiens) (UniProt O75469). Nature of the assay: Human pregnane X receptor (PXR) small molecule agonists, qHTS assay (AID 1346982). Further: nearly all actives have a fitted effect of over 35% in size. Further: potency means the concentration at half of the fitted maximal effect. The essentials: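 Cells: HepG2 stably carrying PXR-Luc. Medium held 5% charcoal-stripped FBS. Compounds in DMSO added after 5 hr plating, incubated 24 hr, then luminescence quantified with ONE-Glo.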

Assay [4] deals with Acetylcholinesterase (Homo sapiens) (UniProt P22303). Nature of the assay: Acetylcholinesterase (AChE) small molecule antagonists: colormetric cell-based qHTS assay (AID 1347395; calls by dose curve; further: nearly all actives have a fitted effect of over 30% in size). The method in brief: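 In this cell-based qHTS, attached SH-SY5Y cells were treated with test chemicals for 30 min, after which acetylthiocholine hydrolysis was followed by DTNB colour development over 90 min at 37 C.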
Chain of Acetylcholinesterase (Homo sapiens) (P22303 whole entry, looked up): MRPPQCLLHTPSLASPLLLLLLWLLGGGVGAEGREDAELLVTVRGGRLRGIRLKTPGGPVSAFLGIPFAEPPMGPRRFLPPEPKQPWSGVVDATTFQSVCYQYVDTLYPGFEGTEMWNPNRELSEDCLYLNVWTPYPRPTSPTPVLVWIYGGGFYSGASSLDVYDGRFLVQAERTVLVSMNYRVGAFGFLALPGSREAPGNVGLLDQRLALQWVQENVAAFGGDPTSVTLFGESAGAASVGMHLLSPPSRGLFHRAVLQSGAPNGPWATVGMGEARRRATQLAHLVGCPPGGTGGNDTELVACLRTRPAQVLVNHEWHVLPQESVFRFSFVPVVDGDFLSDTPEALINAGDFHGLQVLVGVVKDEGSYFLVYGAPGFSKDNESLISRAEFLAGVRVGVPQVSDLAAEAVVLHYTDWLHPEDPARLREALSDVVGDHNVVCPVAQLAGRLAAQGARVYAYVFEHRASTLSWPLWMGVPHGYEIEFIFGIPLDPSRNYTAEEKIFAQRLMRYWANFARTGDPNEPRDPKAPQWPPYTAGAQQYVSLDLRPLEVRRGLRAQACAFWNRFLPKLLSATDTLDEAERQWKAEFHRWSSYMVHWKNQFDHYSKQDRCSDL

For assay [5] the target is unchanged. Nature of the assay: Acetylcholinesterase (AChE) small molecule antagonists: enzyme-based qHTS assay (AID 1347397; calls by dose curve; further: nearly all actives have a fitted effect of over 55% in size). The following applies: Potency: AChE enzyme activity inhibition. The essentials: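 Colorimetric DTNB read-out of thiocholine released from acetylthiocholine by recombinant human AChE (50 mU/mL as dispensed). Compounds were preincubated 30 min at RT before substrate/DTNB addition, with a 10 min RT reaction.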

Assay [6] has the same target. Nature of the assay: Acetylcholinesterase (AChE) small molecule antagonists: enzyme-based qHTS assay with human liver microsomes (AID 1347399; calls by dose curve; further: nearly all actives have a fitted effect of over 60% in size). The following applies: Potency: qHTS inhibition. The method in brief: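 Recombinant human AChE (50 mU/mL in the enzyme mix) and human liver microsomes (0.25 mg/mL final) were preincubated with compound and NADPH (0.25 mg/mL final) for 30 min at 37 C. Acetylthiocholine/DTNB was then added; thiocholine was read colorimetrically after 10 min at room temperature.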

The target of assay [7] is Cytochrome P450 2D6 (Homo sapiens) (UniProt P10635). Description: Cytochrome P450 Family 2 Subfamily D Member 6 (CYP2D6) small molecule antagonists: luciferase reporter qHTS assay (AID 1671196). Further: nearly all actives have a fitted effect of over 50% in size. Further: potency means the concentration at half of the fitted maximal effect. The essentials: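 Enzyme and proluciferin substrate were first combined with test chemical for 10 min at room temperature. Adding NADPH regeneration solution started a 1 h reaction, stopped with luciferin detection reagent and read by luminescence 20 min later.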
Chain of Cytochrome P450 2D6 (Homo sapiens) (P10635 whole entry, looked up): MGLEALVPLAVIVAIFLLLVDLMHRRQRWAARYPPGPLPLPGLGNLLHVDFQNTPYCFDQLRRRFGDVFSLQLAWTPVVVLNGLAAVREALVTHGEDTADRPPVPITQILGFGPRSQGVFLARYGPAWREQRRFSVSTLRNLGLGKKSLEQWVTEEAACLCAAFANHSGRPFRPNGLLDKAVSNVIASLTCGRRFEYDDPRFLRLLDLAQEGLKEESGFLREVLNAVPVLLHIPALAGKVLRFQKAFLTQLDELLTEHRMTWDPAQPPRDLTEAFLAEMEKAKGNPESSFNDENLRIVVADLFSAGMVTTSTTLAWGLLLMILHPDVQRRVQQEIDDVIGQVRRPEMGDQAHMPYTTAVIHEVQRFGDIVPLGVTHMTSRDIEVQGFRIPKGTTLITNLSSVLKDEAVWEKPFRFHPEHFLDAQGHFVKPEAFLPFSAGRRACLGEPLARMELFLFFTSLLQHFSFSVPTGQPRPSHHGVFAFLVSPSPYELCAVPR
Background: A reporter such as luciferase makes a cellular process visible.

In assay [8] the target is Cytochrome P450 2C19 (Homo sapiens) (UniProt P33261). Nature of the assay: Cytochrome P450 Family 2 Subfamily C Member 19 (CYP2C19) small molecule antagonists: luciferase reporter qHTS assay (AID 1671197). Further: nearly all actives have a fitted effect of over 65% in size. Further: potency means the concentration at half of the fitted maximal effect. The essentials:
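First, compounds are pinned into enzyme-substrate mix and held 10 min at room temperature. Second, NADPH regeneration solution is added and plates incubate 1 h at 37C. Third, detection reagent is added and luminescence read after 20 min.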

Assay [9] concerns the target Cytochrome P450 2C9 (Homo sapiens) (UniProt P11712). Nature of the assay: Cytochrome P450 Family 2 Subfamily C Member 9 (CYP2C9) small molecule antagonists: luciferase reporter qHTS assay (AID 1671198). Further: nearly all actives have a fitted effect of over 50% in size. Further: potency means the concentration at half of the fitted maximal effect. The method in brief:
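P450-Glo proluciferin substrate with CYP2C9 enzyme; 10 min RT preincubation, then NADPH regeneration 1 h at 37C; luciferin detection reagent 20 min RT, luminescence in relative luminescence units.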

In assay [10] the target is Cytochrome P450 1A2 (Homo sapiens) (UniProt P05177). Description: Cytochrome P450 Family 1 Subfamily A Member 2 (CYP1A2) small molecule antagonists: luciferase reporter qHTS assay (AID 1671199). Further: nearly all actives have a fitted effect of over 50% in size. Further: potency means the concentration at half of the fitted maximal effect. The method in brief: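 Compounds were incubated with CYP1A2 and a luminogenic proluciferin substrate for 10 min at room temperature before the reaction was started with NADPH regeneration solution. After 1 h, detection reagent was added and light output, proportional to CYP activity, was recorded.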
Chain of Cytochrome P450 1A2 (Homo sapiens) (P05177 whole entry, looked up): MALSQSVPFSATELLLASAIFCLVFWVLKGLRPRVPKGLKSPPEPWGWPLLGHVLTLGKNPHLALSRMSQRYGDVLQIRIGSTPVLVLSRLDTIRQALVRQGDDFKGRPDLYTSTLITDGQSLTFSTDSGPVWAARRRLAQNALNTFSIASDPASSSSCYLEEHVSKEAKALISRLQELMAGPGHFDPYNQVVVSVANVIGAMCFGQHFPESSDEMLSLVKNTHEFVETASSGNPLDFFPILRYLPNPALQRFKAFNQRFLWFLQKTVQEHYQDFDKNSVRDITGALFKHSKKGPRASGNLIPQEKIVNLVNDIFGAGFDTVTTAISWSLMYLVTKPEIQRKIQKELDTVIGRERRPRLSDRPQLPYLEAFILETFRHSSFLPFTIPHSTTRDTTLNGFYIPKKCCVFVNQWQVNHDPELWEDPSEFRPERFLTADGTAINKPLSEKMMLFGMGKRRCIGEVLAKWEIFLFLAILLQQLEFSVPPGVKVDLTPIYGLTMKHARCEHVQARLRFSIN

Assay [11] concerns the target Voltage-gated inwardly rectifying potassium channel KCNH2 (Homo sapiens) (UniProt Q12809). Nature of the assay: Human Ether-a-go-go-Related Gene (hERG) channel small molecule antagonists: fluorescence cell-based qHTS assay (AID 1671200). Further: nearly all actives have a fitted effect of over 50% in size. Further: potency means the concentration at half of the fitted maximal effect. The essentials: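 Cell line hERG-U2OS; dye FluxOR II, 1 h RT dark; Tl+ stimulus; ex 480/em 540 nm, read each second for 2 min.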
Background: Block of hERG is tested as a sign of cardiac risk.

Assay [12] deals with Cytochrome P450 3A4 (Homo sapiens) (UniProt P08684). Nature of the assay: Cytochrome P450 Family 3 Subfamily A Member 4 (CYP3A4) small molecule antagonists: luciferase reporter qHTS assay (AID 1671201). Further: nearly all actives have a fitted effect of over 50% in size. Further: potency means the concentration at half of the fitted maximal effect. The essentials: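 Room-temperature assay throughout: 10 min compound–enzyme/substrate preincubation, 1 h reaction after NADPH regeneration solution, 20 min detection. Luciferin formed from proluciferin substrate is quantified by luminescence.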
Chain of Cytochrome P450 3A4 (Homo sapiens) (P08684 whole entry, looked up): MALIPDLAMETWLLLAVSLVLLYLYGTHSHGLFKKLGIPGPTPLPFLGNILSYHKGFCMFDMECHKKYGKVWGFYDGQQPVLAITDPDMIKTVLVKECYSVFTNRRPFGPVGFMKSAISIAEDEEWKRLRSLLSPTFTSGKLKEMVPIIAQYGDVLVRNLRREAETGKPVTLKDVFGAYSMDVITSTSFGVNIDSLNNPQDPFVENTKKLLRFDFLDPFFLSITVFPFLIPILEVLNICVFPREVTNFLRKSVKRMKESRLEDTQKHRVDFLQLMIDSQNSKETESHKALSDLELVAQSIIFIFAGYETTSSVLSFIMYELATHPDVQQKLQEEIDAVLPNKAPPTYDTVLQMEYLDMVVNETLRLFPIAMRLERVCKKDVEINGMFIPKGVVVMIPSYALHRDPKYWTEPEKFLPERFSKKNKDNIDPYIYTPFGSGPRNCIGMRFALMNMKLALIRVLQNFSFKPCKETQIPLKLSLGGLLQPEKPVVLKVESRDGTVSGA

For assay [13], the target named is Acetylcholinesterase (Homo sapiens) (UniProt P22303). Nature of the assay: Acetylcholinesterase (AChE) small molecule antagonists: fluorescence cell-based qHTS assay (AID 1347398; calls by dose curve; further: nearly all actives have a fitted effect of over 50% in size; further: potency means the concentration at half of the fitted maximal effect). To be noted: Potency: AChE activity. The essentials:
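SH-SY5Y, 2,000 cells/well, attached overnight; cmpd 30 min 37 C; acetylthiocholine/Thiolite Green cocktail 40 min RT; fluorescence Ex/Em 490/520 nm.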

Each structure is given as a SMILES string. Values joined by “and” are separate entries in the source; they are usually repeats but may differ in a detail not shown here. Equal entries are not always repeated. A number with no mark means an inactive call. Records with an inconclusive call do not appear. Active and inactive are the calls of the source. Unless noted, the call rests on the fitted dose curve; in most records, active means well fitted curve in the direction sought with a large enough effect in the repeat runs; inconclusive means weak or mixed curves; inactive means no such curve, though single readings can be large; an effect the other way counts as inactive or inconclusive.

Chain of Cytochrome P450 2C9 (Homo sapiens) (P11712 whole entry, looked up): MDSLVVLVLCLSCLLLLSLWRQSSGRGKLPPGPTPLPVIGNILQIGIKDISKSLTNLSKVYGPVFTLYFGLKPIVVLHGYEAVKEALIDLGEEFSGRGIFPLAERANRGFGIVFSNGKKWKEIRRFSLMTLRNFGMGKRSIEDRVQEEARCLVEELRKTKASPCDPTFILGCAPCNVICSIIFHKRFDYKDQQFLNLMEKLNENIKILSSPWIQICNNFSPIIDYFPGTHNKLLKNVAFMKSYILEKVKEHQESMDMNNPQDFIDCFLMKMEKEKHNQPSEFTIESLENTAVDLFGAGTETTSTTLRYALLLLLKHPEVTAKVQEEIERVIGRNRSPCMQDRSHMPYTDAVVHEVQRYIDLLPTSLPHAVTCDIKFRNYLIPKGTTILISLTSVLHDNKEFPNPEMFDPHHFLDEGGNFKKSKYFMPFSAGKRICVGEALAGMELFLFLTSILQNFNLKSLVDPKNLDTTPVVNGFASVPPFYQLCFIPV
Chain of Nuclear receptor subfamily 1 group I member 2 (Homo sapiens) (O75469 whole entry, looked up): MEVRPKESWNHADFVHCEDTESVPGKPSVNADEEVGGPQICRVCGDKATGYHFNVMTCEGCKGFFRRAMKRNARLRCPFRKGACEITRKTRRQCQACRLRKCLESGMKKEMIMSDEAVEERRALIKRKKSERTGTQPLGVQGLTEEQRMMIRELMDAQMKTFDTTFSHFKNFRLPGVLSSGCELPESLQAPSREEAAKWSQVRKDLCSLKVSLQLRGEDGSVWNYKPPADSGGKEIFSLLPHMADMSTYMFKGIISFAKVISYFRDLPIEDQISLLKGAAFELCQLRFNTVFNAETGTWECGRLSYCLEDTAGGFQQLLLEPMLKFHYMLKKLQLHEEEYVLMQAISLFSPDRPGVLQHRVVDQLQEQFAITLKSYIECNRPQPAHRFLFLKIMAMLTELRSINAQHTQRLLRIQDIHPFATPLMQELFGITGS
Chain of Cytochrome P450 2C19 (Homo sapiens) (P33261 whole entry, looked up): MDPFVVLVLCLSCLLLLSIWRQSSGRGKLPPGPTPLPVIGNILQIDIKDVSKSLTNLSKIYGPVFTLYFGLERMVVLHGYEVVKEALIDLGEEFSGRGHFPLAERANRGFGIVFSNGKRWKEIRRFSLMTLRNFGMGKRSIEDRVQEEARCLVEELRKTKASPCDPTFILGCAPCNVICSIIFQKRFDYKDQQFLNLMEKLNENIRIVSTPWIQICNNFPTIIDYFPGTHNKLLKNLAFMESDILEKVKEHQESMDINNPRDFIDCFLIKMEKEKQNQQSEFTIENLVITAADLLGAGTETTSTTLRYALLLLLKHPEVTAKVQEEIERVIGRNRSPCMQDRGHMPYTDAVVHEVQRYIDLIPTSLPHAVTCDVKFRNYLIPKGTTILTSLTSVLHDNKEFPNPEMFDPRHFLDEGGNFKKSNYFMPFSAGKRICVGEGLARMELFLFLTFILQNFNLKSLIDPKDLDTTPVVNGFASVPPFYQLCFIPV
Chain of Voltage-gated inwardly rectifying potassium channel KCNH2 (Homo sapiens) (Q12809 whole entry, looked up): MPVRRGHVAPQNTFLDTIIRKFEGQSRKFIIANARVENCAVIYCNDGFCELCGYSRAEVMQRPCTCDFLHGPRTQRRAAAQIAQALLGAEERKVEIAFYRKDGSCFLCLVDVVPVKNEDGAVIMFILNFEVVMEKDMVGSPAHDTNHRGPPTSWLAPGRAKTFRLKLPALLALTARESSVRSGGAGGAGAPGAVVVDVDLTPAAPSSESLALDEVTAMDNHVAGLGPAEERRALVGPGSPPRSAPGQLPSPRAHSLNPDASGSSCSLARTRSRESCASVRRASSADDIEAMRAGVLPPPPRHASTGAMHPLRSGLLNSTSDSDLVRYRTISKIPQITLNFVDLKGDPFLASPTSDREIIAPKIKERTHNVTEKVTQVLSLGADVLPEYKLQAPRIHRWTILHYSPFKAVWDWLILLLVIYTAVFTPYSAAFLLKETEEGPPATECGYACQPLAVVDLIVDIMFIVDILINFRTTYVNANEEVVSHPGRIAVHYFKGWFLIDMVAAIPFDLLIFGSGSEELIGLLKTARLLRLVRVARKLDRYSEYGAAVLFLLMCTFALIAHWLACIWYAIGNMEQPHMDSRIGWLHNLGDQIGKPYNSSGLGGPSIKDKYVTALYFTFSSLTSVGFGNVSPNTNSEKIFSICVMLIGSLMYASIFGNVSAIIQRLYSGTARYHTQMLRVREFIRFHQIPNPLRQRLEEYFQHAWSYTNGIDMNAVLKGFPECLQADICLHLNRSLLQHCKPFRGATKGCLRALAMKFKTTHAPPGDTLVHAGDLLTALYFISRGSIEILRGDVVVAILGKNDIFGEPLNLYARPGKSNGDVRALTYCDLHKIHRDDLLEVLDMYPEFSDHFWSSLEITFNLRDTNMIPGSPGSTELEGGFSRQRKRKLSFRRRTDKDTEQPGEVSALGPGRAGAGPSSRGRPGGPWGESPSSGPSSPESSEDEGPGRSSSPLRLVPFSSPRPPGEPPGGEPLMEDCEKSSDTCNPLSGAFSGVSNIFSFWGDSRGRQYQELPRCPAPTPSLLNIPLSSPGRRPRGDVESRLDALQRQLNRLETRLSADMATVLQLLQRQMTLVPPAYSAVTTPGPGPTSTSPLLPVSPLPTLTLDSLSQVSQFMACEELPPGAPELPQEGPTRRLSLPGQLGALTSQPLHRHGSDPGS

As to `CCCOCC(=Nc1ccc(Cl)cc1C(F)(F)F)n1ccnc1`, the Potency is 48.5 µM (active) in [1]; 24.3 µM (active) in assay [3]; 35.6 µM (active) in assay [7]; 0.71 µM (active) in assay [8]; 5.03 µM (active) in assay [9]; 8.94 µM (active) in [10]. The values for the Potency in [11] and in assay [12] were 48.9 µM (active) and 0.283 µM (active), respectively. The Potency entry in [2], in assay [4], in assay [5] and in assay [6] was “inactive” each time.
Turning to `S=C(SSC(=S)N1CCCCC1)N1CCCCC1`, the Potency in [1] is 1.88 µM (active); in assay [3], 9.44 µM (active); in assay [13], 38.9 µM (active); in assay [8], 6.92 µM (active); in assay [9] it was 6.92 µM (active). The Potency result in assay [2], in assay [4], in assay [5], in assay [6] and in assay [11] was “inactive” each time.
On to `C=CCC1=C(C)C(OC(=O)C2C(C=C(C)C)C2(C)C)CC1=O` (stereo unspecified), for which the Potency was 55.3 µM (active) in assay [1]; 10.3 µM (active) in assay [3]; 30 µM (active) in [7]; 1.69 µM (active) in [8]; 6.71 µM (active) in assay [9]; 25.9 µM (active) in assay [10]. For the same compound, in assay [11], the Potency was 29.2 µM (active). In addition, the Potency entry in assay [2], in assay [4], in [5] and in [6] was “inactive” in each case.
Take `O=S(=O)(c1ccc(Cl)cc1)c1ccc(Cl)cc1`: the Potency in assay [1] was 41.1 µM (active); in assay [3], 22 µM (active); in [8] it was 0.161 µM (active); in assay [10], 34 µM (active); in [11], 47.7 µM (active). The Potency entry in assay [2], in assay [4], in assay [5], in assay [13] and in assay [6] was “inactive” each time.
As to `BrCBr`, the Potency entry in assay [1], in assay [2], in assay [3], in assay [4], in assay [5] and in assay [13] was “inactive” in each case. Besides, the Potency entry in assay [6], in assay [7], in assay [8], in assay [9], in assay [10] and in assay [11] was “inactive” each time. Moreover, the Potency result in assay [12] is “inactive”.
With `O=c1c(C2CC(c3ccc(-c4ccc(Br)cc4)cc3)Cc3ccccc32)c(O)sc2ccccc12` (stereo unspecified), the Potency was 18.8 µM (active) in assay [1], 18.8 µM (active) in assay [3] and 5.49 µM (active) in assay [9]. The Potency entry in [2], in assay [4], in assay [5], in assay [13], in assay [6] and in assay [7] was “inactive” throughout. Further, the Potency result in [10], in [11] and in assay [12] was “inactive” each time.
For `Oc1cc(Cl)c(Cl)c(Cl)c1`, the Potency is 65 µM (active) in assay [1]; 29.1 µM (active) in assay [3]; 6.73 µM (active) in [7]; 26.8 µM (active) in assay [10]; 53.5 µM (active) in assay [12]. For the same compound, the Potency result in [2], in assay [4], in assay [5], in [13], in [6] and in [8] was “inactive” in each case. The Potency result in assay [9] is “inactive”.
Take `Oc1ccc2ccc3cccc4ccc1c2c34`: the Potency result in [1], in assay [2], in assay [4], in assay [5], in [13] and in [6] was “inactive” in each case. For the same compound, the Potency entry in [7] and in assay [11] was “inactive” each time. Further, the Potency in assay [3] was 27.3 µM (active); in assay [8], 20 µM (active); in assay [9] it was 35.6 µM (active); in assay [10] it was 0.894 µM (active); in assay [12], 31.7 µM (active).
With `Nc1ccc(Sc2ccc(N)cc2)cc1`, the Potency result in [1], in [2], in assay [4], in [5], in assay [13] and in assay [6] was “inactive” each time. The Potency entry in assay [11] was “inactive”. Further, the Potency was 34.4 µM (active) in assay [3], 31.7 µM (active) in assay [7], 5.03 µM (active) in assay [8] and 1.23 µM (active) in assay [9].
As to `Oc1ccc(C2(c3ccc(O)cc3)CCCCC2)cc1`, the Potency in assay [1] is 57.9 µM (active); in [3] it was 13 µM (active); in assay [8], 37.8 µM (active); in assay [9], 33.7 µM (active); in [12], 23.9 µM (active). Moreover, the Potency result in assay [2], in [4], in [5], in [13] and in assay [6] was “inactive” in each case.
For `Oc1ccc(C(c2ccc(O)cc2)(C(F)(F)F)C(F)(F)F)cc1`, the Potency was 60.8 µM (active) and 68.6 µM (active) in [1]; 24.2 µM (active) and 27.3 µM (active) in assay [3]; 5 µM (active) and 2.83 µM (active) in [8]; 3.16 µM (active) and 2 µM (active) in [9]; 43.4 µM (active) in [11]; 35.4 µM (active) and 35.6 µM (active) in assay [12]. For the same compound, the Potency result in assay [2], in assay [4], in assay [5], in [13], in assay [6] and in assay [10] was “inactive” in each case.
Regarding `Nc1ccc(Cl)cc1C(=O)c1ccccc1`, the Potency in [1] is 61.1 µM (active); in assay [3], 61.1 µM (active); in assay [8], 15.9 µM (active); in assay [9], 39.9 µM (active); in assay [10] it was 15.9 µM (active). In addition, the Potency result in assay [2], in assay [4], in assay [5], in assay [13] and in assay [6] was “inactive” in each case.
Turning to `CSCCCN=C=S`, the Potency result in [1], in assay [2], in assay [3], in [4], in [5] and in assay [13] was “inactive” throughout. For the same compound, the Potency result in assay [6], in assay [10] and in assay [12] was “inactive” throughout. In addition, the Potency in [8] is 71 µM (active).
Turning to `Nc1ccc(Cc2ccc(N)c(Cl)c2)cc1Cl`, the Potency in [1] was 59.1 µM (active); in assay [3], 52.7 µM (active); in [8], 6.86 µM (active); in assay [9], 61.2 µM (active); in assay [12] it was 3.44 µM (active). Moreover, the Potency entry in assay [2], in assay [4], in [5], in assay [13], in [6] and in [11] was “inactive” each time.
`Nc1c(Oc2ccccc2)cc(O)c2c1C(=O)c1ccccc1C2=O`: the Potency is 26.6 µM (active) in [1], 10.6 µM (active) in assay [3], 17.4 µM (active) in assay [9] and 1.23 µM (active) in assay [10]. Moreover, the Potency result in assay [2], in [4], in assay [5], in [13], in assay [6] and in assay [11] was “inactive” in each case. Further, the Potency result in assay [12] was “inactive”.
Turning to `CCCCCCCCCCCCCCC(Br)C(=O)O` (stereo unspecified), the Potency entry in assay [1], in [2], in assay [3], in assay [4], in assay [5] and in assay [13] was “inactive” in each case. Also, the Potency entry in assay [7], in assay [8], in [11] and in assay [12] was “inactive” in each case.
With `Cc1cc(C(F)(C(F)(F)F)C(F)(F)F)ccc1NC(=O)c1cccc(I)c1C(=O)NC(C)(C)CS(C)(=O)=O`, the Potency entry in assay [1], in [2], in assay [4], in assay [5], in [13] and in assay [6] was “inactive” throughout. Besides, the Potency entry in assay [8], in [10] and in [11] was “inactive” each time. Moreover, the Potency in assay [3] is 13.8 µM (active); in [7] it was 4.51 µM (active); in assay [9], 20.1 µM (active); in assay [12], 2.01 µM (active).
